Source: PubChem BioAssay (EPA / NIEHS)
Inconclusive results are not listed. Active and inactive are the calls of the source. How the source made its calls, unless noted: active means hit-call score of the fitted dose curve at least 0.9, where 1 is the maximum; inactive means score below 0.9.

How the values were obtained:
[1] = biological target: Oxysterols receptor LXR-alpha (Homo sapiens) (UniProt Q13133); assay: ATG_LXRa_TRANS: Attagene TRANS-FACTORIAL HepG2 Assay for human Liver X Receptor alpha (LXRa) (AID 2282980; active means hit-call score of the fitted dose curve at least 0.9, where 1 is the maximum); conditions: HepG2 Attagene TRANS reporter, LXRa transactivation
Outline: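 HepG2 cells were transiently transfected with multiplexed reporter units driven by chimeric LXRa–GAL4 fusion proteins, then dosed for 24 h. Reporter mRNA was quantified by RT-PCR, fluorescent labelling and capillary electrophoresis; gain of signal fitted against DMSO baseline.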

[2] = ATG_M_06_TRANS: Attagene TRANS-FACTORIAL HepG2 Assay for M06 Transcription Factor (Internal Marker) (AID 2282983; active means hit-call score of the fitted dose curve at least 0.9, where 1 is the maximum); conditions: HepG2 Attagene TRANS M06 internal marker reporter
Outline: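 HepG2 cells transiently transfected with multiplexed GAL4-UAS reporter transcription units; after 24 h compound exposure, reporter mRNA measured by RT-PCR, FAM-labelled primer extension, HpaI digestion and capillary electrophoresis. Gain-of-signal fitted versus DMSO baseline; background control readout.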

[3] = ATG_M_32_TRANS: Attagene TRANS-FACTORIAL HepG2 Assay for M32 Transcription Factor (Internal Marker) (AID 2282984; active means hit-call score of the fitted dose curve at least 0.9, where 1 is the maximum); conditions: HepG2 Attagene TRANS M32 internal marker reporter
Outline: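 Capillary electrophoresis of 6-FAM-labelled reporter fragments gives the signal; data fitted for gain over DMSO negative control. Source: HepG2 cells bearing transient multiple reporter transcription units, 24 h exposure.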

[4] = biological target: Nuclear receptor subfamily 4 group A member 2 (Homo sapiens) (UniProt P43354); assay: ATG_NURR1_TRANS: Attagene TRANS-FACTORIAL HepG2 Assay for human Nuclear Receptor Related Protein 1 (NURR1) (AID 2282985; active means hit-call score of the fitted dose curve at least 0.9, where 1 is the maximum); conditions: HepG2 Attagene TRANS reporter, mRNA readout
Outline: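 HepG2 / transient MRTU transfection / 24 h compound exposure / RT-PCR + CE fluorescence of reporter mRNA / gain-of-signal vs DMSO.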

[5] = biological target: Transcriptional activator Myb (Homo sapiens) (UniProt P10242); assay: ATG_Myb_CIS: Attagene CIS-FACTORIAL HepG2 Assay for human Myeloblastosis (Myb) Proto-Oncogene Transcription Factor (AID 2282986); conditions: HepG2 Attagene CIS-FACTORIAL Myb reporter transcription; actives raise or lower the signal
Outline: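 Reporter mRNA is quantified by RT-PCR and capillary electrophoresis 24 h after dosing HepG2 cells transfected with cis-regulated reporter units, which track endogenous transcription factor activity. Gain and loss of signal are fitted versus DMSO baseline.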

[6] = biological target: Nuclear respiratory factor 1 (Homo sapiens) (UniProt Q16656); assay: ATG_NRF1_CIS: Attagene CIS-FACTORIAL HepG2 Assay for human Nuclear Respiratory Factor 1 (NRF1) Orphan Gene (AID 2282987); conditions: HepG2 NRF1 cis-element reporter, Attagene multiplex; actives raise or lower the signal
Outline: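 Endogenous NRF1-driven reporter transcription in transfected HepG2 cells after 24 h treatment. Readout: RT-PCR products, 6-FAM labelled and resolved by capillary electrophoresis; changes fitted both directions relative to DMSO.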

[7] = ATG_NFI_CIS: Attagene CIS-FACTORIAL HepG2 Assay for human Nuclear Factor I (NFI) (AID 2282989); conditions: HepG2 cis-regulatory reporter, NFI response element transcription; actives raise or lower the signal
Outline: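 Reporter transcription driven by endogenous transcription factors in HepG2 cells; 24 h treatment. Quantitation by labelled RT-PCR fragments on capillary electrophoresis, gain- or loss-of-signal relative to DMSO.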

[8] = ATG_NRF2_ARE_CIS: Attagene CIS-FACTORIAL HepG2 Assay for human Nuclear Factor Erythroid 2 Related Factor 2 (NFR2) response to Antioxidant Response Elements (ARE) (AID 2282992); conditions: HepG2 Attagene ARE/NRF2 reporter, transcription factor activity; actives raise or lower the signal;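 on AC50: reporter mRNA level measured by RT-PCR and capillary electrophoresis fluorescence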
Outline: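 Cis-factorial assay: transfected HepG2 reporter library, 24 h dosing, mRNA readout via RT-PCR/CE; DMSO-referenced bidirectional analysis.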

[9] = ATG_Oct_MLP_CIS: Attagene CIS-FACTORIAL HepG2 Assay for human Octamer-Binding Transcription Factor (Oct) (AID 2282993); conditions: HepG2 Attagene cis-factorial Oct reporter, mRNA; actives raise or lower the signal
Outline: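 Transfected HepG2 cells, 24 h treatment. Reporter mRNA quantified by RT-PCR–capillary electrophoresis; bidirectional fitting against DMSO.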

[10] = biological target: Cellular tumor antigen p53 (Homo sapiens) (UniProt P04637); assay: ATG_p53_CIS: Attagene CIS-FACTORIAL HepG2 Assay for human p53 Transcription Factor (AID 2282994); conditions: HepG2 p53 cis-element reporter, Attagene mRNA; actives raise or lower the signal
Outline: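 Using HepG2 hepatoma cells carrying cis-acting multiplexed reporters, mRNA induction is detected after a 24 h exposure. Gain- and loss-of-signal responses are fitted relative to DMSO-treated cells.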

[11] = biological target: Oxysterols receptor LXR-beta (Homo sapiens) (UniProt P55055); assay: ATG_LXRb_TRANS: Attagene TRANS-FACTORIAL HepG2 Assay for human Liver X Receptor beta (LXRb) (AID 2282981; active means hit-call score of the fitted dose curve at least 0.9, where 1 is the maximum); conditions: HepG2 Attagene TRANS GAL4-LXRb reporter, mRNA
Outline: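 Gain-of-signal mRNA reporter endpoint, DMSO as negative control. Transiently transfected HepG2 cells carrying the NR-Gal4 chimera and GAL4-UAS reporter units were treated 24 h; transcripts quantified by RT-PCR and capillary electrophoresis fluorescence.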

[12] = biological target: Hepatocyte nuclear factor 4-alpha (Homo sapiens) (UniProt P41235); assay: ATG_HNF4a_TRANS: Attagene TRANS-FACTORIAL HepG2 Assay for human Hepatocyte Nuclear Factor 4 alpha (HNF4a) (AID 2282982; active means hit-call score of the fitted dose curve at least 0.9, where 1 is the maximum); conditions: HepG2 HNF4a transactivation reporter, mRNA readout
Outline: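 Gain-of-signal mRNA induction, relative to DMSO vehicle, was read after 24 h compound treatment of HepG2 cells bearing transfected GAL4-UAS reporters. Detection used RT-PCR, 6-FAM primer extension and capillary electrophoresis.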

[13] = biological target: Myc proto-oncogene protein (Homo sapiens) (UniProt P01106); assay: ATG_Myc_CIS: Attagene CIS-FACTORIAL HepG2 Assay for human Myelocytomatosis (Myc) Proto-Oncogene Transcription Factor (AID 2282990); conditions: HepG2, Attagene cis-reporter transcription factor activity; actives raise or lower the signal
Outline: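 Transiently transfected HepG2 cells bearing cis-promoter reporter units for endogenous transcription factors; 24 h exposure. Reporter mRNA measured by RT-PCR, 6-FAM primer extension, HpaI cut and capillary electrophoresis; bidirectional fit relative to DMSO.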

[14] = ATG_NF_kB_CIS: Attagene CIS-FACTORIAL HepG2 Assay for human Nuclear Factor Kappa B (NF-kB) (AID 2282991); conditions: HepG2 Attagene cis-factorial NF-kB reporter mRNA; actives raise or lower the signal
Outline: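 Readout is reporter transcript level, gain or loss versus DMSO, measured 24 h post-dose via RT-PCR, fluorescent labelling and capillary electrophoresis. Human HepG2 liver cells carried transiently transfected CIS reporter constructs reflecting endogenous factors.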

Hepatocyte nuclear factor 4-alpha (Homo sapiens), sequence (P41235 whole entry, looked up, the tested form may be a part): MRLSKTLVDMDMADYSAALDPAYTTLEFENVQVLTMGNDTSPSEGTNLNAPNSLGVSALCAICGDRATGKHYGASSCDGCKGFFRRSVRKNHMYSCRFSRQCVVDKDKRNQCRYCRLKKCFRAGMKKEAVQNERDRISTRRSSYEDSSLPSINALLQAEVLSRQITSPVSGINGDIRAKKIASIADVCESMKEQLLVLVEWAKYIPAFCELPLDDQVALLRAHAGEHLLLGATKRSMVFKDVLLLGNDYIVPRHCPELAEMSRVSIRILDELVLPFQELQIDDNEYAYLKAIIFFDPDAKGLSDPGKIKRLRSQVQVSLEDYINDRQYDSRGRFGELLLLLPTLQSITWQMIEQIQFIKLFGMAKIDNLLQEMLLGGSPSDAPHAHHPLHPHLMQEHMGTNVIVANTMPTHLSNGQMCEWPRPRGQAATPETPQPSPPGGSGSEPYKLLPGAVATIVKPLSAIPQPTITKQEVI
Transcriptional activator Myb (Homo sapiens), sequence (P10242 whole entry, looked up): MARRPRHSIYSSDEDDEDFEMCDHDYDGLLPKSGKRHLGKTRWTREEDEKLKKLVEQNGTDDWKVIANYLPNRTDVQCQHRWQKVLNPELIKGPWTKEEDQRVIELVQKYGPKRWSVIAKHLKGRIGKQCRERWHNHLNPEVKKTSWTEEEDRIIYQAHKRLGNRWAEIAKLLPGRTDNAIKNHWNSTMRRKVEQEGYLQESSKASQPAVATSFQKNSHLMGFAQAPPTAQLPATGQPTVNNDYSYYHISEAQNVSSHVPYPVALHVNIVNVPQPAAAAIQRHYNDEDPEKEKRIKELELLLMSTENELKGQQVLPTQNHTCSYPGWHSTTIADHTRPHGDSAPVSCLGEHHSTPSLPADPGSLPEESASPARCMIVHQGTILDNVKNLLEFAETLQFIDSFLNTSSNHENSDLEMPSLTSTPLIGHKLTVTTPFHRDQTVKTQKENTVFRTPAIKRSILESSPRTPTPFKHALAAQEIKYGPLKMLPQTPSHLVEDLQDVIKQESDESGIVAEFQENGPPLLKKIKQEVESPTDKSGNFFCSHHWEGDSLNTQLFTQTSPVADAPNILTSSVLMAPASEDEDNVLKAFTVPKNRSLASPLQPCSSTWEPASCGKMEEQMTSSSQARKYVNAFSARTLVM
Nuclear respiratory factor 1 (Homo sapiens), sequence (Q16656 whole entry, looked up): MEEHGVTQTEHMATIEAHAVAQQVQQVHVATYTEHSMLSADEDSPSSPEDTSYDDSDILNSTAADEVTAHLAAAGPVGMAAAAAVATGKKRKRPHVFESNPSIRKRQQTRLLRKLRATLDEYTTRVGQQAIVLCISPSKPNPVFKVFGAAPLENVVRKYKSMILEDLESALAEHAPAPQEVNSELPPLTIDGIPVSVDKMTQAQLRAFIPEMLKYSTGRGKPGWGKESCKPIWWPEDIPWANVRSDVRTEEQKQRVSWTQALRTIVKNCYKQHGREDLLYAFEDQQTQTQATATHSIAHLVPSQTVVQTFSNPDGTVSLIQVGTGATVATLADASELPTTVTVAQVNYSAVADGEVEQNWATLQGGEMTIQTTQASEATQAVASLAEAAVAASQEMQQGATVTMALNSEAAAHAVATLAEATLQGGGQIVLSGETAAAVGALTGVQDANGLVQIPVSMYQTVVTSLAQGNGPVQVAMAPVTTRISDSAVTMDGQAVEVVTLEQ
Myc proto-oncogene protein (Homo sapiens), sequence (P01106 whole entry, looked up): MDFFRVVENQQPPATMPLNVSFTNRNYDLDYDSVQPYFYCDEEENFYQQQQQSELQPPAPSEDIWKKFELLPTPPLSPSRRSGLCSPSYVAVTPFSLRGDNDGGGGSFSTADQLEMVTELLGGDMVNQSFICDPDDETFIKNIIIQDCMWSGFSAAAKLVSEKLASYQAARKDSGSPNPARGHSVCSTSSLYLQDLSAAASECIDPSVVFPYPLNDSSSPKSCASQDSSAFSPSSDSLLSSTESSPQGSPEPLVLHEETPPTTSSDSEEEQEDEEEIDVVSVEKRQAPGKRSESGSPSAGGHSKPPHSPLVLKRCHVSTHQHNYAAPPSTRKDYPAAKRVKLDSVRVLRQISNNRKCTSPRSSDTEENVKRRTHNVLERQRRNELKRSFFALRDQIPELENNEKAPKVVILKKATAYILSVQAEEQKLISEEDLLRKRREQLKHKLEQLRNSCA
Oxysterols receptor LXR-alpha (Homo sapiens), sequence (Q13133 whole entry, looked up, the tested form may be a part): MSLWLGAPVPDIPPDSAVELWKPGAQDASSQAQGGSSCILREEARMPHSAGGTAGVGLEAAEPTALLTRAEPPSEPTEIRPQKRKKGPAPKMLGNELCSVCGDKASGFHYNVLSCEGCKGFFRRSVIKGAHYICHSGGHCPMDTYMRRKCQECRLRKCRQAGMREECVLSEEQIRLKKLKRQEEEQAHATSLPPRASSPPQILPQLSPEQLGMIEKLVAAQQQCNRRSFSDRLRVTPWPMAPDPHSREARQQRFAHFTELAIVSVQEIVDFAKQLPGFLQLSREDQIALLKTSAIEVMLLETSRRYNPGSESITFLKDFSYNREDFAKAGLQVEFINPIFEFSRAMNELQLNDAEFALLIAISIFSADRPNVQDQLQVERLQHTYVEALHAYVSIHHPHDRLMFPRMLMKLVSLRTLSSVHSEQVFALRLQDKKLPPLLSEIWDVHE
Oxysterols receptor LXR-beta (Homo sapiens), sequence (P55055 whole entry, looked up, the tested form may be a part): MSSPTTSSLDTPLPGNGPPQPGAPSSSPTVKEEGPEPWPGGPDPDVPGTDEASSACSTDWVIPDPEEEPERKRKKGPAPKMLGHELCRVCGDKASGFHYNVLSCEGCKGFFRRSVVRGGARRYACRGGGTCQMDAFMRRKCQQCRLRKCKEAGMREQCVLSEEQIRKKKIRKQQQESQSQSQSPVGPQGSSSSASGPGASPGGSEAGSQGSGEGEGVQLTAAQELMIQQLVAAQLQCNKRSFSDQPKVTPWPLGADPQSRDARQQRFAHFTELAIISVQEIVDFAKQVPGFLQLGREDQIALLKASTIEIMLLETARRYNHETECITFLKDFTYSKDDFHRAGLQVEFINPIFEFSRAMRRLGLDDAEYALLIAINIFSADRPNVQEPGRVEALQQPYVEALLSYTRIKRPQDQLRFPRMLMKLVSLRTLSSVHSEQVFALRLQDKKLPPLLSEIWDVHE
Nuclear receptor subfamily 4 group A member 2 (Homo sapiens), sequence (P43354 whole entry, looked up): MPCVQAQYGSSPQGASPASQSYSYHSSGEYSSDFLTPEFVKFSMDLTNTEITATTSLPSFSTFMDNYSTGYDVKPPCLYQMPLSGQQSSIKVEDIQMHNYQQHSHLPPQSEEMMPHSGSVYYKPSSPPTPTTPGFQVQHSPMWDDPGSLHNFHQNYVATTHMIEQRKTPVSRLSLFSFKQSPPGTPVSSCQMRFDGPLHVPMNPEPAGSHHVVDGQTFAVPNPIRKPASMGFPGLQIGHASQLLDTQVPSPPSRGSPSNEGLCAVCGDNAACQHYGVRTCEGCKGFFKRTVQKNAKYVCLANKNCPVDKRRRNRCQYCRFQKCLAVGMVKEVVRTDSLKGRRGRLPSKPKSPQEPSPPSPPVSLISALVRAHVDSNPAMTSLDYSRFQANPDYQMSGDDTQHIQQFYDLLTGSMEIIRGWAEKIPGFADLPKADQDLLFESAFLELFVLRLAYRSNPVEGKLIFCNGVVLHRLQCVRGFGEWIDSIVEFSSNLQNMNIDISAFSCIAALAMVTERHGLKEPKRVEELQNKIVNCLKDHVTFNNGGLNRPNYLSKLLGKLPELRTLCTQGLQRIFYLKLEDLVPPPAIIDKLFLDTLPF
Cellular tumor antigen p53 (Homo sapiens), sequence (P04637 whole entry, looked up): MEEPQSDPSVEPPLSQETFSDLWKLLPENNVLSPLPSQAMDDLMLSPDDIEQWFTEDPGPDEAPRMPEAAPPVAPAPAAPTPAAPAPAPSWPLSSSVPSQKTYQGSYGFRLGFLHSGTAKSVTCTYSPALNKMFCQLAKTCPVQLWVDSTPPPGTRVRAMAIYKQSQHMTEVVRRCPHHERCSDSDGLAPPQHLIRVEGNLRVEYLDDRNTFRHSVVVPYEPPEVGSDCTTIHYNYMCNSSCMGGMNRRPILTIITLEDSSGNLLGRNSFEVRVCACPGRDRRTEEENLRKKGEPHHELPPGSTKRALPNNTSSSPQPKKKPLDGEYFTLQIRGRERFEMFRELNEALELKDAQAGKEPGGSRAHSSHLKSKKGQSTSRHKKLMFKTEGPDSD

Row | Compound | outcome [1] | outcome [2] | outcome [3] | outcome [4] | outcome [5] | outcome [6] | outcome [7] | AC50 [8] | outcome [9] | outcome [10] | outcome [11] | outcome [12] | outcome [13] | outcome [14] | outcome [8]
1 | C=CCCCCCCCCC(=O)OCC | inactive | inactive | inactive | inactive | inactive | inactive | inactive | 61.7 µM (active) | inactive | inactive |  |  |  |  | 
2 | CC1=CC[C@@H](C(C)(C)O)CC1 | inactive | inactive |  |  | inactive | inactive |  | 40.6 µM (active) | inactive | inactive | inactive | inactive | inactive | inactive | 
3 | O=S1(=O)CC=CC1 | inactive |  |  |  | inactive |  |  |  | inactive | inactive |  | inactive | inactive | inactive | inactive
4 | O=Cc1ccccc1O | inactive |  |  | inactive | inactive | inactive | inactive |  | inactive |  |  | inactive | inactive | inactive | inactive
5 | CC(=O)Nc1cc(S(=O)(=O)O)cc2cc(S(=O)(=O)O)c(N=Nc3ccccc3)c(O)c12 | inactive | inactive | inactive |  | inactive | inactive |  |  | inactive | inactive | inactive |  |  | inactive | inactive
6 | FC(F)(F)c1ccc(Cl)c(Cl)c1 | inactive |  |  |  | inactive | inactive | inactive |  | inactive | inactive |  | inactive | inactive | inactive | inactive
7 | CC(C)C(=O)c1ccccc1 | inactive | inactive | inactive |  | inactive | inactive |  |  | inactive | inactive |  | inactive | inactive | inactive | inactive
8 | NC(=O)NC(N)=O | inactive | inactive | inactive | inactive | inactive |  |  |  | inactive | inactive | inactive | inactive | inactive |  | inactive
9 | CC(C)=CCCC(C)=CC(=O)O | inactive | inactive |  |  | inactive | inactive | inactive |  | inactive | inactive |  |  | inactive | inactive | inactive
10 | CCCO | inactive | inactive | inactive | inactive | inactive | inactive | inactive |  | inactive | inactive |  |  | inactive | inactive | inactive
11 | C=C(C)CCCC(C)CCO (centres undefined) | inactive | inactive | inactive | inactive | inactive |  | inactive | 59.7 µM (active) | inactive | inactive |  |  | inactive | inactive | 
12 | OC[C@@H](O)[C@H](O)[C@@H](O)[C@@H](O)CO | inactive |  | inactive |  | inactive | inactive | inactive |  | inactive |  |  | inactive | inactive | inactive | inactive
